For 100 molecules, inhibition results are on record in PubChem BioAssay AID1063 (University of Pittsburgh Molecular Library Screening Center, 2008).

Among all 200,000 compounds or so, about 18,000 (9%) were called active. For the sample, actives were picked, then their nearest neighbours and some compounds at random. Unmarked numbers belong to inactive results. Rule as the data show it: active = inhibition above about 50%; inactive = the rest.

A short description of this assay: antileishmanial activity against promastigotes – primary screen (AID 1063).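 Also: promastigotes grown with compound for 44 hours at 28 °C.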 The conditions noted are these: Leishmania major promastigotes, resazurin fluorescence viability; at 10 µM; hits give high values.
As to `CCc1ccccc1NC(=O)/C(=C/c1ccccc1)c1ccccc1`, the inhibition was 66% (active).
Next, `COc1cccc(-c2ccc(C#N)c(SCC(=O)NCCc3ccc(Cl)cc3)n2)c1`: 50.9% (active).
To `Cc1ccccc1CN1C[C@@H]2C[C@@H](c3cn(C)nc3-c3ccccc3)N3CCC[C@@]23C1=O` belongs 9.77%; to `COc1cccc(NC(=O)c2ccc(S(=O)(=O)N(C)C)cc2)c1`, -7.02%.
Next, `Fc1cccc2ncnc(OCc3ccccc3)c12`: -9.83%.
On to `O=C(NCCSCc1ccccc1)c1ccc(Cl)c(S(=O)(=O)N2CCOCC2)c1`, for which the inhibition is 5.02%.
As to `COC(=O)Cc1ccc(OCC(=O)Nc2ccc(OC(F)(F)F)cc2)cc1`, the inhibition was 54.1% (active).
With `O=C(CSCc1ccc([N+](=O)[O-])cc1)NCCSCc1ccccc1`, the inhibition is 12.9%.
Turning to `CN(C(=O)COc1ncnc2c1cnn2-c1ccccc1)C1CCCCC1`, the inhibition is 0.81%.
To `COc1cccc(NC(=O)CN2CCN(c3nc(-c4cccc(OC)c4)cs3)CC2)c1` belongs 9.93%; to `CC(CO)NCC12CC3CC(CC(C3)C1)C2` (stereo not given), 7.47%.
Regarding `Fc1ccc(CNCc2ccc(Br)cc2)cc1`, the inhibition is 84.8% (active).
Next, `CC1CCCCN1C(=S)NCc1ccccc1` (stereo not given): -0.34%; `COC(=O)C1=C(C)N(C)C(=S)NC1c1ccccc1` (stereo not given): -3.63%; `Cc1ccc(-n2c(SCC(=O)NCc3ccc4c(c3)OCO4)nnc2-c2cccnc2)c(C)c1`: 7.56%.
As for `Fc1ccc(Cn2nnnc2C(c2cccs2)N2CCCCCC2)cc1` (stereo not given), the inhibition was 5.18%.
In the case of `NC(=O)C1CCN(Cc2nc3c(Br)cc(Br)cc3c(=O)[nH]2)CC1`, the inhibition is -13%.
For the molecule `CC1CCCCC1NC(=O)CO/N=C/c1ccc(OC(F)F)cc1` (stereo not given), the inhibition is 13.4%.
With `NC(=O)c1ccc(NC(=O)COC(=O)C(Cc2ccccc2)NC(=O)c2ccccc2)cc1` (stereo not given), the inhibition was 1.11%.
`CN(c1ccccc1)S(=O)(=O)c1cc(C(=O)OCC(=O)N2CCN(C(=O)c3ccco3)CC2)ccc1Cl`: the inhibition was -3.3%.
To `CCOC(=O)c1c(-c2cccc(C)c2)csc1NC(=O)c1c(-c2ccccc2)noc1C` belongs 1.98%.
For `Cc1noc(C)c1S(=O)(=O)N(CC(=O)Nc1ccc2c(c1)OCCO2)c1ccc(C(C)C)cc1`, the inhibition was 55.8% (active).
To `O=c1c(Cl)c(NC2CC2)cnn1-c1ccccc1` belongs -1.71%; to `O=C(Nc1ccc(N2CCOCC2)cc1)c1ccc(-c2ccccc2[N+](=O)[O-])o1`, 7.53%; to `COc1ccc(N2C(=O)CC(Sc3n[nH]c(-c4ccc(C)cc4)n3)C2=O)cc1` (stereo not given), -3.19%.
To `Cc1ccc(CC(=O)Nc2ccc(OC(F)F)c(Cl)c2)cc1C` belongs 91.2% (active); to `Cc1ccc(NC(=O)c2oc3ccccc3c2C)c([N+](=O)[O-])c1`, -2.37%; to `CC(C)N1CCC(N2CCN(Cc3cccnc3)CC2CCO)CC1` (stereo not given), -2.03%.
Turning to `CCOC(=O)C/C(C)=N\Nc1ccc([N+](=O)[O-])cc1[N+](=O)[O-]`, the inhibition is 2.68%.
Next, `S=C(NCCc1ccccc1)NCc1ccccc1Cl`: -3.26%.
Next, `COc1ccccc1NC(=O)/C=C/C(N)=O`: 59.7% (active).
To `CCCNC(=O)c1c(Cl)cnn1-c1ccc(C)cc1` belongs 6.12%; to `Fc1ccccc1C(c1nnnn1Cc1ccc2c(c1)OCO2)N1CCN(Cc2ccccc2)CC1` (stereo not given), 26.7%.
In the case of `COc1ccc(OCC(=O)N2CCOCC2)cc1`, the inhibition is 0.46%.
Next, `CCN1CCN(C(C(=O)NC2CCCC2)c2cc3c(cc2[N+](=O)[O-])OCO3)CC1` (stereo not given): -2.85%; `O=C1Nc2ccc([N+](=O)[O-])cc2C1=Nc1cccc(CO)c1`: 51% (active).
Next, `CCOC(=O)c1cc2c(n(-c3ccc(C)cc3)c1=O)CCCC2=O`: 15.4%; `C/C=C/C=C/C(=O)OCC(=O)Nc1ccc(Cl)cc1`: 0.85%; `Cc1ccc(C(=O)NC(=S)NCCN2CCOCC2)cc1`: 65.4% (active).
Next, `COc1cccc(-n2c(SCC(=O)NC3CCCCC3)nc3n[nH]c(C)c3c2=N)c1`: 20.6%.
Turning to `CN(C)c1ccc(/C=C/C(=O)c2ccc(C(C)(C)C)cc2)cc1[N+](=O)[O-]`, the inhibition was 27.1%.
Consider `Cc1ccc(Cl)c(NC(=O)CN2CCN(C=O)CC2)c1`, for which the inhibition is -1.88%.
Regarding `Cc1cccc(NC(=O)c2sc(-c3ccccc3)nc2-c2ccc([N+](=O)[O-])cc2)c1`, the inhibition is 99.5% (active).
On to `CCn1c(SCc2ccc(C)cc2)nnc1-c1nn(-c2ccccc2)ccc1=O`, for which the inhibition was 5.13%.
Next, `CN(C)c1ccc(/C=N/Nc2cc(N3CCOCC3)nc(N3CCOCC3)n2)cc1`: -7.95%; `Cn1cnnc1Sc1ccc(S(C)(=O)=O)cc1[N+](=O)[O-]`: -6.44%.
For `COc1ccccc1N(CC(=O)Nc1ccc(C(F)(F)F)cc1)S(C)(=O)=O`, the inhibition is 1.92%.
Consider `Cn1nc(-c2ccccc2)c(CO)c1Sc1ccccc1`, for which the inhibition is 18.3%.
`CCCCNS(=O)(=O)c1ccc(S(=O)(=O)n2cnc3ccccc32)cc1`: the inhibition was -3.46%.
To `COc1cccc(CNCCc2c[nH]c3ccccc23)c1OCc1ccccc1F` belongs 101% (active); to `CCOC(=O)Cc1csc(NC(=O)C(C)(C)C)n1`, -0.74%.
To `Cc1ccc(C(=O)N2CC(=O)Nc3ccccc32)o1` belongs -0.84%; to `O=C(NCC1COc2ccccc2O1)C1(c2ccccc2)CCCC1` (stereo not given), 4.71%.
Next, `N#Cc1ccc(OCc2nnc(-c3ccc([N+](=O)[O-])cc3)o2)cc1`: -3.9%; `COc1ccc(/C=N/NC(=O)c2ccccc2)cc1OS(=O)(=O)c1ccccc1`: 4.68%; `Cc1ccc(CN2CCN(Cc3cccc(C)n3)CC2CCO)cc1` (stereo not given): -2.02%.
As for `O=S(=O)(Nc1ncccn1)c1ccc(NS(=O)(=O)c2cccc(Cl)c2Cl)cc1`, the inhibition is -9.09%.
Next, `NNc1nc2c(Cl)cccc2s1`: 99.1% (active); `CCOc1ccc(NC(=S)N2CCCCCC2)cc1`: 3.65%.
Turning to `O=C1c2ccccc2S(=O)(=O)N1CC(O)Cn1c2ccccc2c2ccccc21` (stereo not given), the inhibition is -4.57%.
To `Oc1ccc(/C=N/Nc2ccc(C(F)(F)F)cn2)cc1O` belongs 95.4% (active); to `O=C(COc1ccccc1)Nc1ccc(N2CCN(C(=O)c3cccs3)CC2)cc1`, -3.12%.
Next, `COc1cc(CC(=O)N/N=C/c2ccccc2)c([N+](=O)[O-])cc1OC`: -0.35%.
`COc1cc(N2C(=O)c3ccccc3C2=O)c(Cl)cc1C(=O)OCC(=O)N1CCOCC1`: the inhibition is 16.7%.
On to `CN1C(=O)C(CC(=O)Nc2ccccc2)S/C1=N/c1nccs1` (stereo not given), for which the inhibition was -4.38%.
To `CCCCCCCCn1c2c(c(=N)c3c1CCC3)CCCC2` belongs 101% (active); to `CCOc1ccccc1C(=O)NCc1ccco1`, -8.32%.
For the molecule `COc1ccc(C2OCC3(CO2)SC(=O)NC3=O)cc1OC` (stereo not given), the inhibition is -7.62%.
As to `CCN(CC)S(=O)(=O)c1cccc(-c2n[nH]c(=S)n2/N=C/c2ccc(C(=O)OC)cc2)c1`, the inhibition was 27.8%.
As for `CCc1nc2ccccc2c(C(=O)OC2CCCCC2=O)c1C` (stereo not given), the inhibition is 7.85%.
Consider `CSCCC(=O)N1CCCC(CNC(=O)c2ccccc2Cl)C1` (stereo not given), for which the inhibition was -3.88%.
Next, `COc1cc(C(=S)N2CCOCC2)ccc1O`: -5.63%; `O=C(/C=C/c1ccccc1Cl)Nc1ccc(S(=O)(=O)Nc2ncccn2)cc1`: -5.22%; `COc1ccc(C(=O)CN(C(=O)c2ccc(Cl)cc2)N2C(=O)c3ccccc3C2=O)cc1`: -4.51%.
Turning to `Cc1cc(C(C)(C)C)cc(S(=O)(=O)Nc2ccc(C(=O)O)cc2)c1C`, the inhibition was -3.3%.
Next, `COc1ccc(C(=O)CSc2nnc(-c3ccco3)o2)cc1`: -1.52%; `COc1ccc(OC)c(-c2csc(NC(=O)C3=NNC(=O)CC3)n2)c1`: -4.28%; `CCCC(O)(CCC)C(=O)NN(C(=O)CCl)c1cccc(C)c1`: 82.9% (active).
To `COc1ccccc1NC(=O)c1cc(Cl)nnc1Cl` belongs 15.6%; to `COCCNC(=S)N(Cc1cccnc1)Cc1ccc(OC)c(OC)c1`, 1.16%.
Next, `COC(=O)c1ccccc1NC(=O)C1CC(=O)N(c2ccc(OC)cc2)C1` (stereo not given): -10.5%; `Cc1nc([N+](=O)[O-])cn1CC(=O)Nc1ccc2c(c1)OCO2`: -4.99%.
For `N=c1c2c(-c3ccccc3)c(-c3ccccc3)oc2ncn1Cc1ccco1`, the inhibition was 33.3%.
For the molecule `CC(=O)/C(=N\Nc1ccc(Cl)cc1Cl)Sc1cccc2cccnc12`, the inhibition was 96.8% (active).
Next, `C=CCn1c(CSc2nc3ccccc3s2)nnc1SCC(=O)NCc1ccco1`: -0.85%.
`CCC(C)NC(=O)Cn1nc(C(F)(F)F)c2c1CCC2` (stereo not given): the inhibition is -5.4%.
To `Cc1cc(C)cc(N(C(C)C(=O)Nc2c(C)n(C)n(-c3ccccc3)c2=O)S(C)(=O)=O)c1` (stereo not given) belongs -3.81%; to `Cc1ccc(-n2[nH]c(C)c(/C=N/NC(=O)c3cccc([N+](=O)[O-])c3)c2=O)cc1C`, 96.9% (active); to `COc1cc2c(cc1OC)CC1(CCCCC1)N=C2`, 6%.
With `CCOC(=O)c1sc(NC(=O)C(CC)Sc2nccn2C)nc1C` (stereo not given), the inhibition is 9.41%.
To `COc1ccc(-c2nc(CN3CCN(c4ncccn4)CC3)c(C)o2)cc1C` belongs 30.8%; to `COc1ccc(S(=O)(=O)N2CCC(C(=O)OCC(=O)c3ccccc3)CC2)cc1[N+](=O)[O-]`, -6.1%; to `Cc1ccc(-c2nn(-c3ccccc3)cc2CN(Cc2ccccc2)C(=O)CCC(=O)O)o1`, -2.65%.
Next, `Cc1ccc2[nH]c(=O)c(CN(CCCN(C)C)C(=O)Nc3cccc(Cl)c3)cc2c1`: 93.2% (active).
Next, `COc1ccc(C/C(C)=N/NC(=O)c2ccncc2)cc1`: -6.69%.
In the case of `O=C(O)CCCCCNc1ncnc2ccc(Br)cc12`, the inhibition is -1.72%.
For `CCOc1cccc2c1OC1(CCCCC1)N1N=C(c3cccnc3)CC21` (stereo not given), the inhibition was 57.3% (active).
To `CCCOc1ccc(C2NC(=O)NC(c3ccccc3)=C2C(C)=O)cc1OCC` (stereo not given) belongs 71.8% (active).
Next, `O=[N+]([O-])c1ccccc1Nc1ccc(O)cc1`: 5.07%; `CC1CCCCC1NC(=O)CN1CCC(O)(c2ccc3c(c2)OCO3)CC1` (stereo not given): 30.1%.
